Molecules are shown by their SMILES. Inconclusive results are not listed. The source made the active and inactive calls. Rule for the calls, unless noted: active = hit-call score of the fitted dose curve at least 0.9, where 1 is the maximum; inactive = score below 0.9.

Assay [1] in a line: TAMU_PeakParms_SingleDonor1434_Chronotropy: Texas A&M University (TAMU) 1.5-hr Human Induced Pluripotent Stem Cell (iPSC)-derived Cardiomyocytes Calcium (Ca+2) Flux Assay for Cardiotoxicity: Chronotropy (changes in peak frequency) (AID 2284217). The following applies: actives raise or lower the signal. Summed up:
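iPSC-derived cardiomyocytes (single donor 1434) dosed at 0.2, 1, 10 and 100 uM in 0.5% DMSO for 1.5 h at 37C; Ca2+ dye fluorescence gave average beat frequency. Zero-beat points removed; bidirectional fit versus DMSO, POD as EC05.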

A short description of assay [2]: CCTE_Mundy_HCI_Cortical_Synap_Neur_Matur_NeuriteSpotCountPerNeuriteLength: CCTE's Synaptogenesis and Neurite Maturation Assay in rat cortical cells for Neurite Spot Count per Neurite Length, Mundy Lab (AID 2284210). Summed up: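 Primary rat cortical neurons, compound exposure DIV 7–12, 288.33 h endpoint. Hoechst, anti-MAP2 and anti-synaptophysin labelling; neurite-associated puncta per neurite length scored by automated imaging relative to DMSO controls.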

A short description of assay [3]: CCTE_Mundy_HCI_Cortical_Synap_Neur_Matur_BPCount: CCTE's Synaptogenesis and Neurite Maturation Assay in rat cortical cells for Branch Point Count, Mundy Lab (AID 2284211). Summed up: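 Rat primary cortical cultures, AraC added DIV 5; chemicals dosed DIV 7 through DIV 12. Fixed cells stained for MAP2, synaptophysin and Hoechst; neurite branch points counted by automated high-content imaging, fitted relative to DMSO.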

Assay [4] in a line: CCTE_Mundy_HCI_Cortical_NOG_NeuriteCount: CCTE's Neurite Outgrowth Assay in rat cortical cells for Neurite Count, Mundy Lab (AID 2284212).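 Note: cells fixed about two days after chemical exposure began.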 Summed up:
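Neurite number per cell from high-content imaging of betaIII-tubulin immunostaining, with Hoechst nuclear counterstain.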

A short description of assay [5]: CCTE_Mundy_HCI_Cortical_NOG_NeuriteLength: CCTE's Neurite Outgrowth Assay in rat cortical cells for Neurite Length, Mundy Lab (AID 2284213).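 For AC50: neurites imaged about 48 to 50 h after chemical exposure began.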 Summed up:
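Neurite length was read by high-content imaging of βIII-tubulin-labelled neurites in rat primary cortical cultures. Activity was fitted relative to DMSO.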

The nature of assay [6]: CCTE_Mundy_HCI_Cortical_Synap_Neur_Matur_NeuriteLength: CCTE's Synaptogenesis and Neurite Maturation Assay in rat cortical cells for Neurite Length, Mundy Lab (AID 2284214). As for the experimental part:
CCTE_Mundy_HCI_Cortical_Synap&Neurite_Matur is a multiplexed, cell-based-readout assay that uses rat primary cortical cells with measurements taken at 288.33 hours after chemical dosing in a microplate: 96-well plate.CCTE_Mundy_HCI_Cortical_Synap_Neur_Matur_NeuriteLength is one of eight components of the CCTE_Mundy_HCI_Cortical_Synap&Neurite_Matur assay. It measures synaptogenesis and neurite maturation related to neurite length using High Content Imaging of fluorescently labelled markers.[…] Using a type of morphology reporter, loss -of-signal activity can be used to understand developmental effects.
Cells are plated onto 96 well plates and allowed 2 hr for attachment to the substrate. At days in vitro (DIV) 5, Cytosine Arabinoside (AraC) is added to arrest glial cell growth. Chemicals are dosed and a media change is performed at DIV 7 of differentiation and is continued through DIV 12 when the experiment is terminated. Cells are fixed with […] and Hoechst Dye. Cells are stained using Millipore Mouse anti-MAP2MAB3418 (1:800) and Millipore Rabbit anti-Synaptophysinsc-1750 (1:250) primary antibodies and Alexa Fluor-488 goat anti-mouse and AlexaFluor-546 goat anti-rabbit secondary antibodies to label neuronal cell nuclei, synapses and neurites. A Cellomics ArrayScan VTi HCS Reader is used for automated image acquisition and analysis of neurite outgrowth.

Assay [7] is described as follows: CCTE_Mundy_HCI_Cortical_Synap_Neur_Matur_NeuriteSpotCountPerNeuron: CCTE's Synaptogenesis and Neurite Maturation Assay in rat cortical cells for Neurite Spot Count per Neuron Count, Mundy Lab (AID 2284215). Summed up:
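Rat primary cortical cells received AraC at DIV 5, then chemicals with a media change at DIV 7, and were fixed at DIV 12. Synaptophysin puncta on MAP2-stained neurites per neuron were counted by high-content imaging, fitted relative to DMSO.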

Assay [8] in a line: CCTE_Mundy_HCI_Cortical_Synap_Neur_Matur_SynapseCount: CCTE's Synaptogenesis and Neurite Maturation Assay in rat cortical cells for Synapse Count, Mundy Lab (AID 2284218). Summed up:
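Rat primary cortical cultures, AraC at DIV 5, chemical dosing DIV 7 to DIV 12 (288.33 h). Fixed cells stained for MAP2, synaptophysin and Hoechst; synapses per neuron counted by high-content imaging, loss of signal versus DMSO.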

Assay [9] is described as follows: CCTE_Mundy_HCI_hN2_NOG_NeuriteCount: CCTE's Neurite Outgrowth Assay in human hN2 cells for Neurite Count, Mundy Lab (AID 2284219; active = hit-call score of the fitted dose curve at least 0.9, where 1 is the maximum). Summed up:
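In this morphology assay, hNP1-derived neurons received test chemical 2 h post-plating and were fixed two days later in warm paraformaldehyde/sucrose containing Hoechst 33342. Neurites, labelled by rabbit anti-βIII-tubulin (1:800) and Alexa Fluor-488 (1:500), were counted automatically.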

Assay [10] is described as follows: IUF_NPC1_viability_72hr: Viability Assessment at 72 hours in the Leibniz Research Institute for Environmental Medicine (IUF) Neural Progenitor Cell Proliferation Assay (NPC1) (AID 2284209). Summed up:
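Single spheres (0.25-0.35 mm) of human fetal cortex-derived neural progenitor cells were grown in proliferation medium with EGF and FGF at 37C and 5% CO2. They were exposed for 72 h without renewal, and viability was read by alamar blue resorufin fluorescence.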

For the compound `c1ccc2ccccc2c1`, the AC50 in assay [1] was 9.92 µM (active).
Regarding `CCCOC(=O)c1cc(O)c(O)c(O)c1`, the AC50 in assay [1] was 50 µM (active).
Turning to `Oc1ccccc1`, the compound was classed as inactive in [2], in [3], in assay [4], in assay [5], in assay [6] and in [7]. Besides, the compound was called inactive in assay [8] and in [9].
Take `CC/C(=C(/CC)c1ccc(O)cc1)c1ccc(O)cc1`: the call in [2] and in assay [1] was inactive. The AC50 is 8.64 µM (active) in assay [3]; 22.6 µM (active) in assay [4]; 23.7 µM (active) in [5]; 9.46 µM (active) in assay [6]; 14.3 µM (active) in assay [7]; 15.4 µM (active) in assay [8]. Besides, in assay [9], the AC50 is 9.12 µM (active).
Regarding `CC(C)(c1cc(Br)c(O)c(Br)c1)c1cc(Br)c(O)c(Br)c1`, the compound was classed as inactive in assay [10] and in [1].
Regarding `CN1C(=O)CC[C@H]1c1cccnc1`, the compound was classed as inactive in assay [2], in assay [3], in [4], in assay [5], in assay [6] and in [7]. Moreover, the compound was classed as inactive in assay [8] and in assay [9].
As for `O=C1O[C@H]([C@@H](O)CO)C(O)=C1O`, the call in [10], in [2], in assay [3], in assay [4], in assay [5] and in assay [6] was inactive. Further, the outcome in assay [7], in assay [1] and in assay [8] was inactive.
Turning to `CN(C)c1ccc(C(=C2C=CC(=[N+](C)C)C=C2)c2ccc(N(C)C)cc2)cc1`, the result in assay [1] was inactive.

A word on the AC50: it is the midpoint of the concentration-response curve, whichever way the signal moves.

For the origin of these results see PubChem BioAssay (EPA / NIEHS).
